# Where a chain is given by its changes, count along the chain named.
# Tests used:
# Assay in all cases: PBM; 200 nM protein, PBS
# Conditions in all cases: dsDNA, one strand shown
# [1] = biological target: NKX2-5 (Homo sapiens, UniProt P52952 125-210, R139K)
# [2] = biological target: T1, NKX2-4 (Homo sapiens, UniProt Q9H2Z4 175-261, P217L)
# T1 sequence: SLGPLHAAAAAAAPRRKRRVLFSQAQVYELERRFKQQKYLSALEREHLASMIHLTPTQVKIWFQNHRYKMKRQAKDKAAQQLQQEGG
# [3] = biological target: T2, NKX2-4 (Homo sapiens, UniProt Q9H2Z4 175-261, T231S)
# T2 sequence: T1 sequence with L43P, T57S
# [4] = biological target: T3, NKX2-4 (Homo sapiens, UniProt Q9H2Z4 175-261)
# T3 sequence: T1 sequence with L43P
# [5] = biological target: T4, NKX2-6 (Homo sapiens, UniProt A6NCS4 118-204, R150C)
# T4 sequence: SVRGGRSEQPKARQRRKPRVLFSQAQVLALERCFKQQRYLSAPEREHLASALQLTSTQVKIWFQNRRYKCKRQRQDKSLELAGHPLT
# [6] = biological target: T5, NKX2-6 (Homo sapiens, UniProt A6NCS4 118-204)
# T5 sequence: T4 sequence with C33R
# [7] = biological target: T6, NKX2-4 (Homo sapiens, UniProt Q9H2Z4 175-261, R246Q)
# T6 sequence: T1 sequence with L43P, R72Q
# [8] = biological target: T7, NKX2-6 (Homo sapiens, UniProt A6NCS4 118-204, F151L)
# T7 sequence: T4 sequence with C33R, F34L
# [9] = biological target: NKX3-2 (Homo sapiens, UniProt P78367 192-278, P234S)
# [10] = biological target: NKX2-5 (Homo sapiens, UniProt P52952 125-210)
# [11] = biological target: NKX3-2 (Homo sapiens, UniProt P78367 192-278)
# Sequence of NKX3-2 (Homo sapiens, UniProt P78367 192-278) (P78367 192-278): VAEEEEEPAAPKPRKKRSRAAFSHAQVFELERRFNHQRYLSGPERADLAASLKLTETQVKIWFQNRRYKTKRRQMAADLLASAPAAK
# Sequence of NKX2-5 (Homo sapiens, UniProt P52952 125-210, R139K) (P52952 125-210 R139K): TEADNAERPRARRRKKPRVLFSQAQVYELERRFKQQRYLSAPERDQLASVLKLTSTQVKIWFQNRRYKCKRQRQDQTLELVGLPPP
# Sequence of NKX3-2 (Homo sapiens, UniProt P78367 192-278, P234S) (P78367 192-278 P234S): as the sequence (P78367 192-278) above, with P43S counted along it
# Sequence of NKX2-5 (Homo sapiens, UniProt P52952 125-210) (P52952 125-210): as the sequence (P52952 125-210 R139K) above, with K15R counted along it
Sequence,binding signal [1],binding signal [2],binding signal [3],binding signal [4],binding signal [5],binding signal [6],binding signal [7],binding signal [8],binding signal [9],binding signal [10],binding signal [11]
CCACTTAG,"13.1 upbm affinity estimate (log intensity, higher = more binding, comparable within an allelic series)","12.7 upbm affinity estimate (log intensity, higher = more binding, comparable within an allelic series)","13 upbm affinity estimate (log intensity, higher = more binding, comparable within an allelic series)","12.6 upbm affinity estimate (log intensity, higher = more binding, comparable within an allelic series)","12.2 upbm affinity estimate (log intensity, higher = more binding, comparable within an allelic series)","14 upbm affinity estimate (log intensity, higher = more binding, comparable within an allelic series)","13.1 upbm affinity estimate (log intensity, higher = more binding, comparable within an allelic series)","11.1 upbm affinity estimate (log intensity, higher = more binding, comparable within an allelic series)","13.4 upbm affinity estimate (log intensity, higher = more binding, comparable within an allelic series)","13.1 upbm affinity estimate (log intensity, higher = more binding, comparable within an allelic series)","13.5 upbm affinity estimate (log intensity, higher = more binding, comparable within an allelic series)"
CACTCAAG,"12.5 upbm affinity estimate (log intensity, higher = more binding, comparable within an allelic series)","12.5 upbm affinity estimate (log intensity, higher = more binding, comparable within an allelic series)","13 upbm affinity estimate (log intensity, higher = more binding, comparable within an allelic series)","12.4 upbm affinity estimate (log intensity, higher = more binding, comparable within an allelic series)","11.6 upbm affinity estimate (log intensity, higher = more binding, comparable within an allelic series)","13.5 upbm affinity estimate (log intensity, higher = more binding, comparable within an allelic series)","13.1 upbm affinity estimate (log intensity, higher = more binding, comparable within an allelic series)","10.5 upbm affinity estimate (log intensity, higher = more binding, comparable within an allelic series)",,"12.3 upbm affinity estimate (log intensity, higher = more binding, comparable within an allelic series)",
ATAAGTGG,"13.2 upbm affinity estimate (log intensity, higher = more binding, comparable within an allelic series)","12.8 upbm affinity estimate (log intensity, higher = more binding, comparable within an allelic series)","13.2 upbm affinity estimate (log intensity, higher = more binding, comparable within an allelic series)","12.7 upbm affinity estimate (log intensity, higher = more binding, comparable within an allelic series)","12.4 upbm affinity estimate (log intensity, higher = more binding, comparable within an allelic series)","13.9 upbm affinity estimate (log intensity, higher = more binding, comparable within an allelic series)","13.3 upbm affinity estimate (log intensity, higher = more binding, comparable within an allelic series)","11.4 upbm affinity estimate (log intensity, higher = more binding, comparable within an allelic series)","13.1 upbm affinity estimate (log intensity, higher = more binding, comparable within an allelic series)","13.1 upbm affinity estimate (log intensity, higher = more binding, comparable within an allelic series)","13.1 upbm affinity estimate (log intensity, higher = more binding, comparable within an allelic series)"
TACTTGAA,"12.6 upbm affinity estimate (log intensity, higher = more binding, comparable within an allelic series)","12.7 upbm affinity estimate (log intensity, higher = more binding, comparable within an allelic series)","13.2 upbm affinity estimate (log intensity, higher = more binding, comparable within an allelic series)","12.6 upbm affinity estimate (log intensity, higher = more binding, comparable within an allelic series)","11.6 upbm affinity estimate (log intensity, higher = more binding, comparable within an allelic series)","13.4 upbm affinity estimate (log intensity, higher = more binding, comparable within an allelic series)","13.3 upbm affinity estimate (log intensity, higher = more binding, comparable within an allelic series)","10.8 upbm affinity estimate (log intensity, higher = more binding, comparable within an allelic series)",,"12.5 upbm affinity estimate (log intensity, higher = more binding, comparable within an allelic series)",
GTACTTGA,"13 upbm affinity estimate (log intensity, higher = more binding, comparable within an allelic series)","12.8 upbm affinity estimate (log intensity, higher = more binding, comparable within an allelic series)","13.2 upbm affinity estimate (log intensity, higher = more binding, comparable within an allelic series)","12.6 upbm affinity estimate (log intensity, higher = more binding, comparable within an allelic series)","12.1 upbm affinity estimate (log intensity, higher = more binding, comparable within an allelic series)","13.7 upbm affinity estimate (log intensity, higher = more binding, comparable within an allelic series)","13.3 upbm affinity estimate (log intensity, higher = more binding, comparable within an allelic series)","11.1 upbm affinity estimate (log intensity, higher = more binding, comparable within an allelic series)",,"12.8 upbm affinity estimate (log intensity, higher = more binding, comparable within an allelic series)",
ACCACTTG,"12.8 upbm affinity estimate (log intensity, higher = more binding, comparable within an allelic series)","12.6 upbm affinity estimate (log intensity, higher = more binding, comparable within an allelic series)","13 upbm affinity estimate (log intensity, higher = more binding, comparable within an allelic series)","12.5 upbm affinity estimate (log intensity, higher = more binding, comparable within an allelic series)","11.8 upbm affinity estimate (log intensity, higher = more binding, comparable within an allelic series)","13.5 upbm affinity estimate (log intensity, higher = more binding, comparable within an allelic series)","13.1 upbm affinity estimate (log intensity, higher = more binding, comparable within an allelic series)","10.7 upbm affinity estimate (log intensity, higher = more binding, comparable within an allelic series)","12.6 upbm affinity estimate (log intensity, higher = more binding, comparable within an allelic series)","12.6 upbm affinity estimate (log intensity, higher = more binding, comparable within an allelic series)","12.7 upbm affinity estimate (log intensity, higher = more binding, comparable within an allelic series)"
CACTTATG,"13 upbm affinity estimate (log intensity, higher = more binding, comparable within an allelic series)","12.6 upbm affinity estimate (log intensity, higher = more binding, comparable within an allelic series)","13 upbm affinity estimate (log intensity, higher = more binding, comparable within an allelic series)","12.5 upbm affinity estimate (log intensity, higher = more binding, comparable within an allelic series)","12.2 upbm affinity estimate (log intensity, higher = more binding, comparable within an allelic series)","13.8 upbm affinity estimate (log intensity, higher = more binding, comparable within an allelic series)","13.1 upbm affinity estimate (log intensity, higher = more binding, comparable within an allelic series)","11.2 upbm affinity estimate (log intensity, higher = more binding, comparable within an allelic series)","12.8 upbm affinity estimate (log intensity, higher = more binding, comparable within an allelic series)","13 upbm affinity estimate (log intensity, higher = more binding, comparable within an allelic series)","12.9 upbm affinity estimate (log intensity, higher = more binding, comparable within an allelic series)"
GCACTTGA,"13.2 upbm affinity estimate (log intensity, higher = more binding, comparable within an allelic series)","12.8 upbm affinity estimate (log intensity, higher = more binding, comparable within an allelic series)","13.2 upbm affinity estimate (log intensity, higher = more binding, comparable within an allelic series)","12.6 upbm affinity estimate (log intensity, higher = more binding, comparable within an allelic series)","12.1 upbm affinity estimate (log intensity, higher = more binding, comparable within an allelic series)","13.9 upbm affinity estimate (log intensity, higher = more binding, comparable within an allelic series)","13.4 upbm affinity estimate (log intensity, higher = more binding, comparable within an allelic series)","11.4 upbm affinity estimate (log intensity, higher = more binding, comparable within an allelic series)",,"13.1 upbm affinity estimate (log intensity, higher = more binding, comparable within an allelic series)",
CCCACTTA,"13 upbm affinity estimate (log intensity, higher = more binding, comparable within an allelic series)","12.7 upbm affinity estimate (log intensity, higher = more binding, comparable within an allelic series)","13 upbm affinity estimate (log intensity, higher = more binding, comparable within an allelic series)","12.6 upbm affinity estimate (log intensity, higher = more binding, comparable within an allelic series)","12.2 upbm affinity estimate (log intensity, higher = more binding, comparable within an allelic series)","13.7 upbm affinity estimate (log intensity, higher = more binding, comparable within an allelic series)","13.1 upbm affinity estimate (log intensity, higher = more binding, comparable within an allelic series)","11.1 upbm affinity estimate (log intensity, higher = more binding, comparable within an allelic series)","13.2 upbm affinity estimate (log intensity, higher = more binding, comparable within an allelic series)","12.9 upbm affinity estimate (log intensity, higher = more binding, comparable within an allelic series)","13.2 upbm affinity estimate (log intensity, higher = more binding, comparable within an allelic series)"
CAAGTGGC,"12.5 upbm affinity estimate (log intensity, higher = more binding, comparable within an allelic series)","12.4 upbm affinity estimate (log intensity, higher = more binding, comparable within an allelic series)","12.8 upbm affinity estimate (log intensity, higher = more binding, comparable within an allelic series)","12.3 upbm affinity estimate (log intensity, higher = more binding, comparable within an allelic series)","11.7 upbm affinity estimate (log intensity, higher = more binding, comparable within an allelic series)","13.4 upbm affinity estimate (log intensity, higher = more binding, comparable within an allelic series)","12.9 upbm affinity estimate (log intensity, higher = more binding, comparable within an allelic series)","10.7 upbm affinity estimate (log intensity, higher = more binding, comparable within an allelic series)","12.5 upbm affinity estimate (log intensity, higher = more binding, comparable within an allelic series)","12.4 upbm affinity estimate (log intensity, higher = more binding, comparable within an allelic series)","12.6 upbm affinity estimate (log intensity, higher = more binding, comparable within an allelic series)"
CCACTTCA,"12.9 upbm affinity estimate (log intensity, higher = more binding, comparable within an allelic series)","12.9 upbm affinity estimate (log intensity, higher = more binding, comparable within an allelic series)","13.2 upbm affinity estimate (log intensity, higher = more binding, comparable within an allelic series)","12.7 upbm affinity estimate (log intensity, higher = more binding, comparable within an allelic series)","12 upbm affinity estimate (log intensity, higher = more binding, comparable within an allelic series)","13.7 upbm affinity estimate (log intensity, higher = more binding, comparable within an allelic series)","13.4 upbm affinity estimate (log intensity, higher = more binding, comparable within an allelic series)","11 upbm affinity estimate (log intensity, higher = more binding, comparable within an allelic series)","12.8 upbm affinity estimate (log intensity, higher = more binding, comparable within an allelic series)","12.9 upbm affinity estimate (log intensity, higher = more binding, comparable within an allelic series)","12.8 upbm affinity estimate (log intensity, higher = more binding, comparable within an allelic series)"
CACTTAAC,"12.8 upbm affinity estimate (log intensity, higher = more binding, comparable within an allelic series)","12.5 upbm affinity estimate (log intensity, higher = more binding, comparable within an allelic series)","12.9 upbm affinity estimate (log intensity, higher = more binding, comparable within an allelic series)","12.4 upbm affinity estimate (log intensity, higher = more binding, comparable within an allelic series)","11.8 upbm affinity estimate (log intensity, higher = more binding, comparable within an allelic series)","13.7 upbm affinity estimate (log intensity, higher = more binding, comparable within an allelic series)","13.1 upbm affinity estimate (log intensity, higher = more binding, comparable within an allelic series)","11.2 upbm affinity estimate (log intensity, higher = more binding, comparable within an allelic series)","12.9 upbm affinity estimate (log intensity, higher = more binding, comparable within an allelic series)","12.8 upbm affinity estimate (log intensity, higher = more binding, comparable within an allelic series)","12.9 upbm affinity estimate (log intensity, higher = more binding, comparable within an allelic series)"
AAGTGGAG,"12.2 upbm affinity estimate (log intensity, higher = more binding, comparable within an allelic series)","12.4 upbm affinity estimate (log intensity, higher = more binding, comparable within an allelic series)","12.7 upbm affinity estimate (log intensity, higher = more binding, comparable within an allelic series)","12.3 upbm affinity estimate (log intensity, higher = more binding, comparable within an allelic series)","11.7 upbm affinity estimate (log intensity, higher = more binding, comparable within an allelic series)","13.3 upbm affinity estimate (log intensity, higher = more binding, comparable within an allelic series)","12.8 upbm affinity estimate (log intensity, higher = more binding, comparable within an allelic series)","10.6 upbm affinity estimate (log intensity, higher = more binding, comparable within an allelic series)","12.7 upbm affinity estimate (log intensity, higher = more binding, comparable within an allelic series)","12.2 upbm affinity estimate (log intensity, higher = more binding, comparable within an allelic series)","12.8 upbm affinity estimate (log intensity, higher = more binding, comparable within an allelic series)"

# — paper PMC11006913
